Data taken from patent US20140271602, “NUCLEOTIDE-SPECIFIC RECOGNITION SEQUENCES FOR DESIGNER TAL EFFECTORS” (THE BROAD INSTITUTE INC., published 2014).

Target: T1, TALE1-NH (CACNA1C site 1 activator) (Xanthomonas (engineered), UniProt P14727 SEQ:1-983)
T1 chain: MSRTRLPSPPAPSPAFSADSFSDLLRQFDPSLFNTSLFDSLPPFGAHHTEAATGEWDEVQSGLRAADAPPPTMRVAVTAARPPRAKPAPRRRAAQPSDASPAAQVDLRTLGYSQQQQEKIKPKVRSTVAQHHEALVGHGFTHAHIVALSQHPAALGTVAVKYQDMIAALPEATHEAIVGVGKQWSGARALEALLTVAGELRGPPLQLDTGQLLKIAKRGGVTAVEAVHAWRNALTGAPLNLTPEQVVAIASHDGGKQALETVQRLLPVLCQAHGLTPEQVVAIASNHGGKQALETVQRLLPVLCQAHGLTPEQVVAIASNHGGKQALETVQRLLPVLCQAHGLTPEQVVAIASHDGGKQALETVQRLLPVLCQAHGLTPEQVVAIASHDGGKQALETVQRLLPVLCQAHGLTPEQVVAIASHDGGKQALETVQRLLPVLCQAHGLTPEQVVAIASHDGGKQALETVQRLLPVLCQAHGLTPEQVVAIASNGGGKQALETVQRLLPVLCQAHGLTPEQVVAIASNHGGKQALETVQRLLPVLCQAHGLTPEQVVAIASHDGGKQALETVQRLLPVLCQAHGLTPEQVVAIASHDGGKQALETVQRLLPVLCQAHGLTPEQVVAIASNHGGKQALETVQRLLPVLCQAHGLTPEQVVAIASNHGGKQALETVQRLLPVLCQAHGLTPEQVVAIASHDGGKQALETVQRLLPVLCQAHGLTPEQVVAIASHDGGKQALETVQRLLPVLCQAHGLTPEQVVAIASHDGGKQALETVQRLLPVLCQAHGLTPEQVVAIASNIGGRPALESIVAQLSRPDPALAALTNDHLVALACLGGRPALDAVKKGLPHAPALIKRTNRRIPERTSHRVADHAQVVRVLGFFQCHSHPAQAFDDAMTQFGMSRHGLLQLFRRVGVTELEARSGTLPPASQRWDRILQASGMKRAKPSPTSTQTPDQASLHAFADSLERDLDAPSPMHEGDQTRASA
Experiment: cell_activity; luciferase reporter
Conditions: tags: VP64, 2A-GFP; dsDNA, one strand shown
Procedure: TALEs using NN, NK, NH, and HN as the G-targeting RVD were synthesized to target two distinct 18 bp target sites in the human CACNA1C locus. Changes in mRNA are measured using qRT-PCR as described previously. VP64, VP64 transcription activation domain. All results are collected from three independent experiments in HEK 293FT cells. Error bars indicate s.e.m.; n=3. FIG. 19(b) discloses SEQ ID NOS 63 and 62, respectively, in order of appearance.
To determine whether NH and HN are suitable replacements for NN as the G-specific RVD, specificity and activity strength of NN, NK, NH, and HN were directly compared. Two 18 bp targets within the CACNA1C locus in the human genome were chosen and four TALEs for each target were constructed, using NN, NK, NH, or HN as the G-targeting RVD (FIG. 19a). […] For each CACNA1C target site, four luciferase reporters were constructed: wild type genomic target, and wild type target with 2, 4, or all guanines mutated into adenines (FIG. 19a, G-to-A reporters), and compared the activity of each TALE using these reporters (FIG. 19a). […] Thus, focus was placed on the RVDs NN, NK, and NH in subsequent experiments to assess their usefulness in modulating transcription at endogenous human genome targets.
With TCAACCCCTGCCGGCCCA the binding signal was 71.4 % reduction vs wild-type site.
For TCAACCCCTACCAACCCA, the binding signal was < 10 % of wild-type site activation.
